This passage reports inhibition results from PubChem BioAssay AID2315 (National Center for Advancing Translational Sciences (NCATS), 2010).

In all, about 290,000 compounds went through this assay and about 27,000 (9.3%) were called active. Only a selection was taken, and actives are over-represented in it overall. Values without a mark were called inactive. No stated cut-off is given here; in the data, active means inhibition mostly above about 28% (no sharp cut-off); inactive means mostly below about 43%.

A short description of this test: A qHTS for Small Molecule Inhibitors of Shiga Toxin. Further: 0% is about no effect. To be noted: Vero cells, Shiga toxin protein synthesis inhibition reporter; at 38.7 µM, active compounds read high. (In general: Quantitative high-throughput screening tests each substance at several concentrations.)
By inhibition is commonly meant the drop in the measured response relative to a control, in per cent. On to `COc1ccc(NC(=O)N2CCCC2C(=O)NCc2ccccc2Cl)cc1` (stereo not given), for which the inhibition was -3.06%.

Consider `Cc1nn(Cc2ccccc2)c(C)c1NS(=O)(=O)c1ccccc1`, for which the inhibition was -5.63%.

As for `Cc1nn(-c2ccccc2)c(-n2cccc2)c1C(=O)O`, the inhibition was -10.5%.

For the compound `COC(=O)/C(NC(C)=O)=C(\C)c1ccc(Cl)cc1`, the inhibition was -4.26%.

Consider `Nc1nnc(SCn2nnc3ccccc3c2=O)s1`, for which the inhibition is 46.5% (active).

With `Cc1ccc2c(C)c(C(=O)N(C)CCC3CCCCO3)oc2c1C` (stereo not given), the inhibition was 55.6%.

Take `Cc1cc(C)cc(NC(=O)N(C)Cc2ccccc2)c1`: the inhibition is 13.5%.

Take `CC(Oc1ccc(F)cc1)C(=O)N1CCN(c2ncccn2)CC1` (stereo not given): the inhibition was -12.5%.

With `Cc1cc(CN(C)C(=O)c2cc(COc3ccc(C)c(C)c3)on2)n[nH]1`, the inhibition is 59.9% (active).

On to `CC(C)(C)NC(=O)NC(=O)COC(=O)C1c2ccccc2Oc2ccccc21`, for which the inhibition was -5.17%.

`Cc1nc(C)c(C(=O)Nc2cccc(C)c2C)o1`: the inhibition is -7.98%.

As for `COc1ccc(/C=C(\NC(=O)c2ccccc2)C(=O)NCCN2CCOCC2)cc1OC`, the inhibition was 1.37%.

As to `N#Cc1ccccc1NC(=O)c1ccc2c(c1)OCO2`, the inhibition is 22.7%.

For the compound `CCCCCCn1cc(C(=O)O)c(=O)c2cc(F)c(N3CCCCC3)cc21`, the inhibition is 33.7%.

As for `Cc1cc(N2CCCC2)n2nc(C)c(-c3ccccc3)c2n1`, the inhibition is 24.9%.

Regarding `Cn1c(=O)[nH]c(=O)c2c1[nH]c(=S)n2Cc1ccccc1`, the inhibition was -6.6%.

`Cc1ccc(Nc2nc(Cl)c(C=O)s2)cc1`: the inhibition is 39.5% (active).

In the case of `Cc1ccnc(N2CCCC(C(=O)NC3CC3)C2)n1` (stereo not given), the inhibition was -10.6%.

For `O=C(CSc1nnc2ccccn12)c1ccccc1`, the inhibition is 74.7% (active).

Regarding `N#Cc1ccc(N2Cc3ccccc3/C2=N/C(=O)Nc2ccc(Cl)cc2)cc1`, the inhibition was 24.7%.

With `COc1ccccc1C1C(C(N)=O)=C(C)Nc2nc(CCCO)nn21` (stereo not given), the inhibition was -12.2%.

Turning to `O=C(CCl)N(Cc1cccc([N+](=O)[O-])c1)c1cccc(Cl)c1`, the inhibition was -27.9%.

On to `CC1(C(=O)N/N=C/c2cc3c(cc2Br)OCO3)CC1(Br)Br` (stereo not given), for which the inhibition is -11.8%.

For `Oc1ccc(/C=N/NC2=NCCCCC2)c(O)c1`, the inhibition was 97.5% (active).

For the compound `Cc1[nH]c(C)c(S(=O)(=O)N2CCN(c3cccc(C(F)(F)F)c3)CC2)c1C(=O)N1CCCC1`, the inhibition was -8.08%.

On to `O=C(Nc1ccc(Cl)cn1)c1cnn2cccnc12`, for which the inhibition was 85.1% (active).

In the case of `COc1ccc(S(=O)(=O)Nc2ccccc2C(=O)N2CCCC2)cc1C`, the inhibition was 5.33%.

On to `Cc1cccc(C)c1OCC(=O)NC(Cc1c[nH]c2ccccc12)C(=O)O` (stereo not given), for which the inhibition was -4.32%.

Take `Cc1cccc(NC(=O)Nc2ccc(OCc3ccccc3)cc2)n1`: the inhibition was -8.92%.

As for `O=S(=O)(c1ccc(Cl)s1)N1CCC2(CC1)OCCO2`, the inhibition is 6.74%.

For `Cc1ccc(-n2c(SCC(=O)N3CCC(C(=O)O)CC3)nc3ccccc3c2=O)cc1C`, the inhibition was 45.4% (active).

In the case of `CC1CCc2c(sc3nc4n(c(=O)c23)CCS4)C1` (stereo not given), the inhibition is 33.9%.

`CCCOC(=O)Nc1ccccc1C(N)=O`: the inhibition was -12.3%.

Consider `COCCCNC(=O)Cn1cc(C(=O)C2CC2)c2ccccc21`, for which the inhibition is -8.71%.

Consider `COc1ccc2[nH]cc(CCN3C(=O)c4ccc(C(=O)O)cc4C3=O)c2c1`, for which the inhibition is 60.8% (active).

For `CC1CN(CC(=O)NC(C)c2ccccc2)CC(C)O1` (stereo not given), the inhibition was -5.21%.

`CCC(=O)Nc1nnc(S(=O)(=O)N(CC(C)C)c2ccccc2)s1`: the inhibition is 1.25%.

As for `COc1ccc(N2C(=O)C3C(C2=O)C(C(=O)c2ccccc2)N2CCCC32)cc1` (stereo not given), the inhibition is 19.2%.

For the compound `Cc1ccc(C(=O)NCCN2CCOCC2)cc1C`, the inhibition is 19%.

In the case of `CCCCn1c(SCC(=O)N2CCOCC2)nc2c1c(=O)n(C)c(=O)n2C`, the inhibition is -5.05%.

For the compound `CN(C)S(=O)(=O)c1ccc2oc(SCC(=O)Nc3ccccc3F)nc2c1`, the inhibition is 113% (active).

With `CCCc1cc(-c2n[nH]c(=S)n2CC)c2ccccc2n1`, the inhibition is -6.2%.

Consider `O=C(O)CCCn1c(=O)c2cccn2c2ccc(F)cc21`, for which the inhibition was -8.92%.

Take `COc1cc(NS(=O)(=O)c2ccc(NC(=O)c3ccc([N+](=O)[O-])cc3)cc2)ncn1`: the inhibition was -2.79%.

For `COc1ccccc1C(=O)N(Cc1ccc(C)o1)C1CCS(=O)(=O)C1` (stereo not given), the inhibition was -7.17%.

As to `CC(C)[C@@H](C(=O)O)N(Cc1cccc(CN([C@H](C(=O)O)C(C)C)S(C)(=O)=O)c1)S(C)(=O)=O`, the inhibition is -4.11%.

`O=C(O)c1ccc(OCC2CCCO2)cc1` (stereo not given): the inhibition was -1.54%.

Consider `NS(=O)(=O)c1ccc2nc(NC(=O)CS(=O)(=O)c3ccc(F)cc3)sc2c1`, for which the inhibition was -4.57%.

In the case of `O=C(NCc1ccccc1Cl)C1CCN(S(=O)(=O)c2cccc3nonc23)CC1`, the inhibition was 9.83%.

As for `Cc1ccc(C)c(NC(=S)NNC(=S)Nc2ccc(C(C)C)cc2)c1`, the inhibition was 50.1% (active).

On to `CCN(CC)CCCNC(=O)CCn1nc(-c2ccc(Cl)cc2)ccc1=O`, for which the inhibition was -2.08%.

Consider `C/C(=C\C(=O)c1ccccc1)Nc1cccc(O)c1`, for which the inhibition was 141% (active).

As for `O=C(O)CSc1c2c(nc3cc(C(=O)Nc4cccc(C(F)(F)F)c4)ccc13)CCCC2`, the inhibition is -3.73%.

With `Cc1sc2nc(SCC(N)=O)n(C)c(=O)c2c1C`, the inhibition is 8.03%.

As for `Cc1c(Cl)cnc(NC(=O)COC(=O)c2ccc(S(=O)(=O)NCc3ccco3)cc2)c1Cl`, the inhibition was -13.9%.

As for `COc1ccc(-c2nnc(SCC(=O)c3cccs3)o2)c(OC)c1`, the inhibition was 150% (active).

With `COc1cc(-c2c(-c3ccc4c(c3)OCO4)noc2C)ccc1F`, the inhibition is 48.8% (active).

For `Cc1ccc(NC(=O)CN(C)CC(=O)Nc2cccc(F)c2)cc1[N+](=O)[O-]`, the inhibition is 14.5%.

In the case of `O=C(/C=C/c1ccccc1[N+](=O)[O-])OC1CCCCC1=O` (stereo not given), the inhibition is -5.74%.

Turning to `Cc1cnc(NC(=O)C2CCCC2)s1`, the inhibition is 28.6%.

`COc1cc(/C=C(\C#N)c2nc3ccccc3[nH]2)ccc1O`: the inhibition is 55.7% (active).

As to `N#C/C(=C1/CCCN1)c1ccccn1`, the inhibition is -5.25%.

Take `O=C(C1CC(=O)N(C2CCCCC2)C1)N1CCN(c2ccccc2)CC1` (stereo not given): the inhibition is 27.8%.

As to `Nc1nonc1-n1nnc(C(=O)N/N=C/c2ccc(Cl)cc2)c1-c1ccc2c(c1)OCO2`, the inhibition is -3.05%.

For `COc1ccc(S(=O)(=O)N2CCN(C(=S)NCC3CCCO3)CC2)cc1OC` (stereo not given), the inhibition is -11.6%.

As to `NC(=O)c1cc(S(=O)(=O)NCCCc2ccco2)cs1`, the inhibition was 19.4%.

Regarding `Cc1ccc(C(=O)NC(=S)NCCN2CCOCC2)cc1`, the inhibition is 57.3% (active).

As for `CC(C)Oc1ccc(C(CC(=O)N2CCOCC2)C(C)C)cc1` (stereo not given), the inhibition was 5.33%.

As for `CC(C)(C)NC(=O)NCc1ccco1`, the inhibition is 12.4%.

Consider `COc1ccc(N2CCN(C(=O)c3ccc(N4CCCCS4(=O)=O)cc3)CC2)cc1`, for which the inhibition was 3.75%.

For the compound `CCc1cc2c(NC(Cc3ccccc3)C(=O)O)ncnc2s1` (stereo not given), the inhibition is -7.1%.

For `C#CCOc1ccccc1/C=C1/C(=O)ON=C1C`, the inhibition is 3.31%.

`CCOc1cc(/C=C2\SC(N3CCCC(C)C3)=NC2=O)ccc1O` (stereo not given): the inhibition was 60.1% (active).

Consider `Cc1cccc(OCC(O)Cn2c(N3CCCCC3)nc3c2c(=O)[nH]c(=O)n3C)c1` (stereo not given), for which the inhibition was 35.6%.

Take `COc1ccc(CC(=O)Nc2cc(S(=O)(=O)N3CCCCC3)ccc2N2CCN(C)CC2)cc1`: the inhibition was 2.85%.

Regarding `S=C(NCCc1ccccc1)N1CCCCC1`, the inhibition is 66.4% (active).

On to `Oc1ccc(-c2c(-c3ccccc3)nn3c(C(F)(F)F)cc(C(F)(F)F)nc23)cc1`, for which the inhibition was -10.8%.

As for `O=C(NC1CCCCC1)c1cc(C2CC2)on1`, the inhibition was 108% (active).

For the compound `CS(=O)(=O)c1ccc2nc(NC(=O)C3CCCCC3)sc2c1`, the inhibition is 22.9%.

Consider `O=c1[nH]c(-c2cccs2)nc2ccccc12`, for which the inhibition was 32.8%.

Consider `CC1(C)CCSC(/C=C/c2ccccc2)=N1`, for which the inhibition is 52.2% (active).

As for `Cc1ccc(O)c(NC(=O)c2cc(-c3ccco3)on2)c1`, the inhibition is 81.4% (active).

As for `CCOC(=O)N1CCN(CC(=O)Nc2cc(C)nn2-c2nc3ccccc3s2)CC1`, the inhibition is -4.88%.

Regarding `O=C(Nc1ccc2oc(-c3ccc4ccccc4c3)nc2c1)c1cccs1`, the inhibition was 80.9% (active).

Regarding `COc1cccc(NC(=O)C(C)Oc2ccccc2)c1` (stereo not given), the inhibition is -3.55%.

With `CC(=O)c1ccc(NC(=O)c2cc(-c3cccs3)on2)cc1`, the inhibition was 35.3%.

As to `CC(C)c1ccc(S(=O)(=O)N2CCC3(CC2)OCCO3)cc1`, the inhibition is -8.25%.

Take `O=C(Nc1nc2ccc([N+](=O)[O-])cc2s1)c1ccc(S(=O)(=O)N2CCCc3ccccc32)cc1`: the inhibition was -9.77%.

With `NC(=O)c1ccc(N2CCOCC2)nc1`, the inhibition is -13.6%.

Take `COC(=O)[C@@H](Cc1ccccc1)NC(=O)NCCc1ccccc1`: the inhibition is 15.6%.

Take `O=C(Cn1cnc2ccccc21)Nc1ccccc1-c1ccccc1`: the inhibition is -2.99%.

As to `COc1ccc(NC(=O)c2sc3nc(C)nc(N4CCN(c5ccccn5)CC4)c3c2C)c(OC)c1`, the inhibition is -5.19%.

Regarding `COC(=O)C1=C(C)N(c2ccc(Br)cc2)C(=O)/C1=C\c1ccco1`, the inhibition was 14.6%.

As for `O=C(C1CCN(S(=O)(=O)c2ccc(Br)s2)CC1)N1CCN(c2ccccc2)CC1`, the inhibition is 14.2%.

For the compound `Cn1c(=NC(=O)CSCC(=O)N2CCCCC2)sc2ccccc21`, the inhibition was 20.2%.
